Proteasome disasm = inhibitors of ATP-driven 26S proteasome dissociation, primary screen, biochemical, bead-based flow cytometry, GFP-tagged proteasome. anti-FLAG beads, GFP-proteasome disassembly. 24,000 tested, 0.2% active. inhibition of disassembly, % (concentration not given with the values). AID 751, 2007;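 active = inhibition of disassembly above about 33%, limit read from the data; inconclusive = likely self-fluorescent, control bead median signal at least 40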;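 also: higher percent means more bead fluorescence retained so stronger block of disassembly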
Prostate diff = activators of LNCaP prostate cell differentiation, primary screen, flow cytometry side scatter | 4 d | side scatter shift, % at 10 µM | 24,000 tested, 0.56% active;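 active = side scatter shift above 30%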;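 also: androgen-responsive LNCaP prostate cancer cells in charcoal-stripped serum medium; higher shift means more granular cells and more differentiation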
QS inhibitor = S. aureus quorum sensing inhibitors, primary screen, RNAIII-GFP reporter, flow cytometry | inhibition, % at 2 µM | S. aureus RN6390 RNAIII-GFP reporter, AIP-induced, flow cytometry 3 h | 24,000 tested, 0.3% active | AID 527, 2006;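 active = share of bacteria positive for the green fluorescent reporter and its mean brightness both inhibited by 50% or more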
Large screens that a line does not name were inactive. In the library only some 0.91% were active in any assay of this set; here they are far more common.

Cc1ccc(Cn2ccc(NC(=O)c3cc(-c4ccc(Br)cc4)on3)n2)cc1	Prostate diff 35
O=C(Cn1ccc2ccccc2c1=O)N1CCN(Cc2ccc3c(c2)OCO3)CC1	none
Cc1ccc(Cn2ccc(NC(=O)c3cc(-c4ccc5c(c4)OCO5)on3)n2)cc1	none
CN1C(=O)CC(N2CCN(c3ccc(Cl)c(Cl)c3)CC2)C1=O (stereo not drawn)	none (no result: Proteasome disasm, Prostate diff)
CCOC(=O)c1cc(-c2ccc(F)cc2)n(CC(=O)Nc2nccs2)c1C	none
CC(=O)c1cc2c(C)c(C(=O)c3ccccc3)oc2cc1O	none (no result: Proteasome disasm, Prostate diff)
Cc1cc2c(cc1C)-c1nnnn1C(C)(C)C2	none
COc1ccc(C(=O)c2coc3ccc(O)c(CN4CCCC4)c23)cc1	none
COc1ccc(-c2coc3c(CN4CCCCC4)c(O)c(CN4CCCCC4)c(O)c3c2=O)cc1	Prostate diff 36
O=C(CN1CCN(Cc2ccc3c(c2)OCO3)CC1)N1CCc2[nH]c3ccc(F)cc3c2C1	Prostate diff 50
CCOc1ccc(NC(=O)C2CCCN(S(=O)(=O)c3c(C)nn(C)c3C)C2)cc1 (stereo not drawn)	Proteasome disasm inconclusive, QS inhibitor 96
Cc1noc(/C=C/c2ccco2)c1S(=O)(=O)N1CCC(C(=O)NCc2ccco2)CC1	none
O=C(O)C1CCC(=O)N1Cc1ccccc1Cl (stereo not drawn)	none
Cc1noc(/C=C/c2ccco2)c1S(=O)(=O)N1CCC(C(=O)N2CCc3ccccc3C2)CC1	Proteasome disasm 42, Prostate diff 43
CCOc1ccc(NC(=O)C2CCCN(S(=O)(=O)c3c(C)n[nH]c3C)C2)cc1 (stereo not drawn)	none
COc1ccc(OC)c(C2N(c3ccc(Cl)cc3)C(=O)C3CCCN32)c1 (stereo not drawn)	Proteasome disasm 85
COc1ccc(N2C(=O)C3CCCN3C2c2ccc(Cl)cc2)cc1 (stereo not drawn)	none
CCC(=O)O[C@@H]1CC(=O)O[C@H](C)CC=CC=C[C@@H](O)[C@H](C)C[C@H](CC=O)[C@H](O[C@H]2O[C@H](C)[C@@H](O[C@H]3C[C@@](C)(O)[C@@H](OC(=O)CC)[C@H](C)O3)[C@H](N(C)C)[C@H]2O)[C@H]1OC	QS inhibitor 51
Cc1ccc2nc(NC(=O)C3CCN(S(=O)(=O)c4cccc5nsnc45)CC3)sc2c1	none
CCOCCOc1nc2c(c(=O)n(C)c(=O)n2C)n1Cc1ccc(C)cc1	none
COc1ccc(NC(=O)C23CCC(C)(C(=O)C2)C3(C)C)cc1 (stereo not drawn)	none
Cc1ccc2nc(NC(=O)C3CCCN(S(=O)(=O)c4cccc5nsnc45)C3)sc2c1 (stereo not drawn)	Proteasome disasm 151
